Measurements taken from PubChem BioAssay AID1259343 (VanderVen Lab, College of Veterinary Medicine, Cornell …, 2017).
The campaign covered roughly 6,200 compounds. About 2,900 (47%) were called active. So high a share suggests a set chosen from earlier hits. The list shows a part of the results. A number with no mark means an inactive call. Rule as the data show it: active = inhibition above about 50%; inactive = the rest.

Assay: Mycobacterium tuberculosis growth inhibition, primary screen (AID 1259343)
Settings: inhibition: at 10 µM, hits give high values; outcome: 10 uM

| SMILES | inhibition |
| --- | --- |
| COc1ccc(-c2ccc(=O)n(Cc3ccccc3C)n2)cc1 | 27.4% |
| COc1cc(/C=C/C(=O)O)ccc1O | 37.7% |
| Cc1cnc(NC(=O)C2=C(O)c3ccccc3S(=O)(=O)N2C)s1 | 34.9% |
| CCCC1C=CCN1C(=O)c1cc(COc2ccc3c(c2)OCO3)[nH]n1 (stereo not drawn) | 31.8% |
| CN(Cc1ccc2nsnc2c1)Cc1nc(Cc2ccccc2Cl)no1 | 31.6% |
| Cc1cc(NC(=O)Cc2ccccc2)n(-c2nc(C)c(C)c(=O)[nH]2)n1 | 99.4% (active) |
| CCc1ccc(-c2csc(N)n2)s1 | 76.7% (active) |
| CCOC(=O)C1(Cc2ccc(Cl)cc2)CCN(Cc2cccc3nonc23)CC1 | 78.1% (active) |
| COc1cccc(-c2ccc(NC(=O)C3CCCN(Cc4cnc(N(C)C)s4)C3)cc2)c1 (stereo not drawn) | 48.7% |
| CC(O)c1cnc(-c2ccc(Br)cc2)s1 (stereo not drawn) | 35.9% |
| O=C1c2ccccc2C(=O)c2oc(-c3cc([N+](=O)[O-])cc([N+](=O)[O-])c3)nc21 | 61.8% (active) |
| Nc1c(C(=O)CCC(=O)O)oc2ccc(Br)cc12 | 68% (active) |
| COc1cccc(CNc2nccn(-c3cccc(Cl)c3)c2=O)c1 | 13.4% |
| CC(C)Cc1cc(C(=O)N2C[C@@H]3[C@H](C2)[C@H]2CC[C@@H]3O2)on1 | 83.1% (active) |
| COc1ccc(-c2ccc(C(=O)N3CCCC(c4ccccc4)CC3)cn2)cc1 (stereo not drawn) | 36.2% |
| CCOC(=O)C(C)Sc1ncnc2c1nnn2Cc1ccc(F)cc1 (stereo not drawn) | 64.3% (active) |
| CC(=O)Nc1ccc(OCc2nnsc2Cl)cc1 | 85.4% (active) |
| Cc1cc(C(=O)NCCc2ccc(Cl)cc2)c(C)o1 | 88.2% (active) |
| Cc1cc(NC(=O)c2cc(Cl)ccc2Cl)n(-c2nc3c(c(=O)[nH]2)CCC3)n1 | 37.1% |
| Cc1ccc(S(=O)(=O)c2nnc(-c3ccccc3)s2)cc1 | 58.3% (active) |
| Cc1ccc(-c2noc(CN3CCCc4ccccc43)n2)cc1 | 101% (active) |
| O=C(CN(Cc1ccccc1)C(=O)c1ccc(Cl)c(Cl)c1)Nc1cc(-c2ccccc2)nn1-c1ccc(F)cc1 | -13.3% |
| COc1ccccc1CNc1nccn(-c2cccc(C)c2)c1=O | 12.8% |
| N#Cc1c(F)cccc1Oc1ccc(C(=O)O)cc1 | 39.2% |
| CC(C)COc1ccc(NC(=O)C2CC2c2cnn(C)c2)cc1Cl (stereo not drawn) | -6.2% |
| COc1cccc(NC(=O)c2c[nH]c3c(c(C)nn3-c3ccccc3)c2=O)c1 | 90.4% (active) |

| SMILES | inhibition |
| --- | --- |
| CC(Sc1n[nH]c(-c2ccc(Cl)cc2)n1)C(=O)NCc1ccco1 (stereo not drawn) | 42% |
| Cc1ccc(CN(C)C(=O)c2cc(C(C)C)[nH]n2)o1 | 69.9% (active) |
| Cc1ccc2c(c1)CCCN2C(=O)/C=C/c1ccco1 | 44.5% |
| CCCNc1nc(SC)nc2c1cnn2CCNC(=O)c1c(F)cccc1Cl | 60.4% (active) |
| CC(C)=CCCC(C)=CC=NNc1ccc([N+](=O)[O-])cc1 | 62% (active) |
| CCCc1cc(NC)n2nc(C)c(-c3ccccc3)c2n1 | 95.4% (active) |
| Cc1cc(C(=O)NCCc2ccccc2)n2nc(-c3ccccc3)cc2n1 | 81.8% (active) |
| OCC1(Cc2cccc(Cl)c2)CCCN(Cc2nc(-c3ccc(F)cc3)cs2)C1 (stereo not drawn) | inactive |
| Cn1cccc1C1CCCCCN1C(=O)c1ccc(NC2CC2)nc1 (stereo not drawn) | -11.4% |
| Cc1cc(=O)[nH]c(-n2nc(C)cc2NC(=O)c2ccc(C)c(C)c2)n1 | 100% (active) |
| O=C1NC(=O)C(=Cc2ccc(F)cc2)S1 | -10.1% |
| COc1ccc(/C=C/C(=O)c2cc(O)ccc2O)cc1 | 97.6% (active) |
| O=[N+]([O-])c1ccc2[nH]c(O)c(N=Nc3cccc(C(F)(F)F)c3)c2c1 | -6.56% |
| COc1ccccc1/C=C/C=C1N=C(/C=C/c2ccc(C)cc2)OC\1=O | 81.8% (active) |
| CCC(=O)N(Cc1ccco1)Cc1cc(NC(=O)c2ccccc2Cl)ccc1N(C)C1CCN(C)CC1 | 39.1% |
| O=S(=O)(Nc1c(F)cccc1F)c1cccc(Br)c1 | 4.09% |
| Cc1ccc(CSc2nc(CC(=O)NCc3ccccc3)cs2)cc1 | 62.1% (active) |
| CC(=O)Nc1ccc(/C=C2\C(=O)c3c(O)ccc(Cl)c3C2C)cc1 (stereo not drawn) | 28.3% |
| Cc1nn(C)c(Cl)c1CNc1ccccc1 | 5.19% |
| CCC(CC)c1nnc(NC(=O)c2cc(C)cc(C)c2)s1 | 51.2% (active) |
| CCOc1ccc(CCN=C=S)cc1OCC | 97.5% (active) |
| O=C(Nc1ccccc1)c1cccn(OCc2ccccc2F)c1=O | 32.1% |
| CC(C)c1ccc(-c2csc3ncn(-n4cccc4)c(=O)c23)cc1 | 12.8% |
| Cc1ccc(C)c(C=c2sc(=CC(=O)C(C)(C)C)[nH]c2=O)c1 | inactive |
| N#Cc1nc(COc2ccc(Cl)cc2)oc1N1CCCC1 | 92.6% (active) |
| COc1ccc(N=C(Nc2ccc(OC)cc2)SC)cc1 | 74.3% (active) |

| SMILES | inhibition |
| --- | --- |
| CN(Cc1ccc(Br)cc1)CC(O)COc1cccc(Br)c1 (stereo not drawn) | 46.8% |
| CCc1cc(OCc2ccc(C(N)=O)cc2)ccc1Cl | -54% |
| CC(C)Oc1ccc(C(=O)Nc2ccc3c(c2)oc(=O)n3C)cn1 | 92.7% (active) |
| Ic1ccc(OCCN2CCc3ccccc3C2)cc1 | 46.5% |
| CC1=NOC(C(=O)Nc2ccccc2OCCCc2ccccc2)C1 (stereo not drawn) | 55.6% (active) |
| Clc1cc(CNCC2COc3ccccc3O2)cc2c1OCCO2 (stereo not drawn) | 11.4% |
| CCc1c(C)nc(-n2nc(C)cc2NC(=O)c2ccccc2C)[nH]c1=O | 12.6% |
| CCOc1ccc(OCCCOc2ccc(CC)cc2)cc1 | -34% |
| O=C(c1ccc(Cl)cc1)C1CCCN(Cc2cccc3cnccc23)C1 (stereo not drawn) | -4.04% |
| O=C(Nc1ncc(Cc2ccc(Cl)cc2)s1)c1cccs1 | 53.4% (active) |
| CN(CCC1CCCCC1)C(=O)Nc1ccsc1 | 48.9% |
| O=C(CSc1ncnc2c1oc1ccccc12)Nc1ccc2c(c1)OCO2 | 47.2% |
| Cc1oc(=O)oc1CN1CCN(c2cc3c(cc2F)c(=O)c(C(=O)O)c2n3C(C)S2)CC1 (stereo not drawn) | 96.9% (active) |
| O=S(=O)(Nc1ccc(F)c(F)c1F)c1ccc(Cl)cc1F | 79.2% (active) |
| CC(C)c1cc(C(=O)NC2CC2)nn1-c1nc2ccccc2s1 | 94.4% (active) |
| COc1ccccc1C(=O)Nc1cc(C)nn1-c1nc(C)cc(=O)[nH]1 | 99.4% (active) |
| Cc1cccc(C(=O)Nc2cc(C3CC3)nn2-c2nc(C)c(C)c(=O)[nH]2)c1 | 99.3% (active) |
| N#CCc1cc(-c2ccc(Cl)cc2)on1 | 72.6% (active) |
| CN=c1scc(-c2cc(Cl)ccc2Cl)n1N=Cc1ccc(O)cc1O | 65.9% (active) |
| O=C(c1cc(COc2cncc(Cl)c2)on1)N(CCO)Cc1cccs1 | 89.6% (active) |
| CCCCc1ccc(NC(=O)CCS(=O)(=O)c2ccc(Cl)cc2)cc1 | -52.4% |
| Cc1ccc(-c2ccc(C3=CC(C)(C)OC3=O)cc2)cc1 | 43.7% |
| CSc1ccccc1NS(=O)(=O)c1ccc2ccccc2c1 | 11.2% |
| Cc1cc(C)cc(Nc2nc(-c3ccc(F)cc3)cs2)c1 | 51.7% (active) |
| NC(c1ccccc1)c1csc(Nc2ccc(C(F)(F)F)cn2)n1 (stereo not drawn) | 1.35% |
| N#Cc1ccc(CON=Cc2ccccc2)cc1 | 70.7% (active) |

| SMILES | inhibition |
| --- | --- |
| c1ccc(NC2CCCN(Cc3ccc4nsnc4c3)C2)cc1 (stereo not drawn) | 65.6% (active) |
| O=C(c1ccc2c(c1)OCCO2)N1CCOC(CCc2ccccc2)C1 (stereo not drawn) | 39.8% |
| CCOC(=O)C1(CCOc2ccccc2)CCN(Cc2cccc(-n3cccn3)c2)CC1 | 31.7% |
| O=C(c1ccco1)N1CCC(Cc2ccc(F)cc2)CC1 | 86.8% (active) |
| O=S(=O)(/C=C/c1ccccc1)NCCc1cccc2ccccc12 | 6.24% |
| O=[N+]([O-])c1ccc(Cl)cc1NN=C1C2CC3CC1CC(O)(C3)C2 | 47.3% |
| CCc1nc2ccc(C(=O)NCCOc3ccc(OC)cc3)cn2c1N(C=O)Cc1ccc(OC)cc1 | 47% |
| OC(COc1ccc(Cl)cc1)CSc1ccc(Br)cc1 (stereo not drawn) | -20.4% |
| CCOc1ccc2ccccc2c1C(=O)Nc1cc(C)nn1-c1nc(CC)cc(=O)[nH]1 | 101% (active) |
| O=C(CCc1cccs1)N1CCN(CC2CCCO2)CC1 (stereo not drawn) | -26.7% |
| CC(=O)O[C@H]1C[C@@]2(C)[C@@H](C[C@@H](O)[C@H]3[C@@]4(C)CC[C@@H](O)[C@@H](C)C4CC[C@@]32C)/C1=C(\CCC=C(C)C)C(=O)O (stereo partly drawn) | 69.4% (active) |
| O=C(NCc1ccccc1)c1coc(Br)c1 | 41.6% |
| O=C(Cc1cccc(Cl)c1)N1CCOC(COc2ccc3c(c2)CCCC3)C1 (stereo not drawn) | 44% |
| CCC(C)(C)C1CCc2sc3ncnc(NCCN4CCOCC4)c3c2C1 (stereo not drawn) | 85% (active) |
| Cc1ccc(-c2c(C)nn3c(NCC(C)C)cc(C)nc23)cc1 | 47.5% |
| C1=CC(c2ccc(C=NNc3nc4ccccc4s3)s2)CC1 (stereo not drawn) | 99.1% (active) |
| Cc1nc(C)c(CN2CCCC(C(=O)Nc3ccc(-c4cccc(F)c4)cc3)C2)nc1C (stereo not drawn) | 90.5% (active) |
| COc1cc(S(=O)(=O)N2CCN(c3ccccc3C)CC2)ccc1Cl | 12.3% |
| Cc1ccc(-n2cc(-c3ccccc3)c3c(NCCCO)ncnc32)cc1 | 24.3% |
| Cc1nnc2n1N=CC=C(c1ccccc1)S2 | 54.6% (active) |
| Fc1ccccc1Nc1nc(COc2cccc(Cl)c2)cs1 | 75.5% (active) |
| O=C(Nc1ccc(Oc2ccccc2)nc1)C1CCN(C(=O)[C@@H]2C[C@@H]3C=C[C@H]2C3)CC1 | 56.1% (active) |
| COc1ccc(-c2nc(Nc3ccc(F)cc3)c3ccccc3n2)cc1 | 26.9% |
| Cc1cc(=O)[nH]c(-n2nc(C3CC3)cc2NC(=O)c2cc3ccccc3o2)n1 | -20.2% |
| CCS(=O)(=O)N1CCc2cc(-c3csc(-c4ccc(O)cc4)n3)ccc21 | 11.5% |
